HepG2 tox: qHTS for Inhibitors of TGF-b: Cytotox Counterscreen; AID 588856, 2011; actives 0.76% (n = 410,000); Potency, µM (series often up to 46.1 µM), without a hit: at the highest dose activity change, negative = cytotoxicity, actives largely listed as cytotoxic; HepG2 CAGA-GFP viability, ATP luminescence, 18 h
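HepG2 CAGA-GFP cells (1000/well, DMEM with 1% FBS) received compound, then TGF-beta at 500 pg/mL final, and were incubated 18 hours at 37 degrees C. Viability was read by CellTiter-Glo luminescence. Media-only wells were set as complete cell-killing and DMSO as no toxicity.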
KB-3-1 tox: qHTS assay for MDR1-selective chemotherapeutics: Primary screen using the parental adenocarcinoma cell KB-3-1 | KB-3-1 viability, CellTiter-Glo ATP luminescence, 72 h | Potency, µM (top dose mostly 46.1 µM), actives largely listed as cytotoxic | actives 1.4% (n = 400,000); also: % is scaled to controls: 0 for no effect and ±100 for the full control effect; nearly all actives have a fitted effect of over 60% in size
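Cytotoxicity measured as CellTiter-Glo luminescence after 72 h at 37 C. Compound titrations were pinned onto drug-naive KB-3-1 parental adenocarcinoma cells grown in DMEM with 10% FBS, and normalized data fitted to concentration-response curves.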
HT1080NT lethal: qHTS for induction of synthetic lethality in tumor cells producing 2HG: qHTS for the HT-1080-NT fibrosarcoma cell line; HT-1080-NT fibrosarcoma viability, CellTiter-Glo ATP luminescence, 48 h; actives 1.6% (n = 360,000); Potency, µM (titrated, usually from 46.1 µM), for inactives: top-dose activity, negative = less viability, most hits filed as cytotoxic; AID 686970, 2013;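 also: NT is the 2HG producing partner of a matched IDH1 knockdown line; 0% = DMSO-treated cells and -100% = media-only wells without cells; nearly all actives have a fitted effect of over 55% in size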
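Toxicity toward the 2HG-producing NT line was scored as %Activity, normalised to DMSO and no-cell wells, from CellTiter-Glo luminescence after 48 hours' treatment.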
TGFb SMAD3 inh: qHTS for Inhibitors of TGF-b | HepG2 CAGA-GFP TGF-b/SMAD3 reporter, GFP fluorescence, 18 h; TGF-beta stimulated, 500 pg/mL final | Potency, µM (titrated, usually from 46.1 µM), for the others: at the highest dose activity, negative = inhibition, actives largely listed as inhibitors | actives 1.2% (n = 410,000) | AID 588855, 2011; also: % is scaled to controls: 0 for no effect and ±100 for the full control effect; nearly all actives have a fitted effect of over 65% in size
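Per well, imaged GFP fluorescence of HEPG2 CAGA-GFP cells gives the signal; cells get compound, then TGF-beta (500 pg/mL final), 18 h at 37 degrees C; %Activity versus -TGF-beta and +DMSO controls.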
KB-V1 MDR tox: qHTS assay for MDR1-selective chemotherapeutics: Primary screen using the drug-selected MDR subline cells KB-V1 | KB-V1 MDR cells viability, CellTiter-Glo, 72 h | Potency, µM (series often up to 46.1 µM), usual class: cytotoxic | actives 3.4% (n = 400,000) | AID 1347076, 2019; also: % is scaled to controls: 0 for no effect and ±100 for the full control effect; nearly all actives have a fitted effect of over 60% in size
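Cytotoxicity toward P-gp-expressing KB-V1 cells was determined as loss of CellTiter-Glo luminescence after 72 h at 37 degrees C. Compounds were tested in quantitative HTS format across a concentration range, with curves fitted to normalized data.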
HT1080 IDH1KD tx: qHTS for induction of synthetic lethality in tumor cells producing 2HG: qHTS for the HT-1080-IDH1KD cell line. AID 686971, 2013. actives 2% (n = 360,000). Potency, µM (highest dose often 46.1 µM), inactives show at the highest dose activity, negative = toxicity, hits mostly cytotoxic. HT-1080 IDH1 knockdown viability, ATP luminescence, 48 h;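 also: 0% = DMSO wells and -100% = cell-free medium wells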
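IDH1KD HT-1080 cells, 750/well, RPMI + 5% FBS; compound pinned after 2 h settling; 48 h, 37 °C; CellTiter-Glo luminescence; % activity normalised to DMSO and no-cell wells; curves fitted, classed by r2 and efficacy.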
* = called active by the depositor; i = inactive; ? = inconclusive; / = no result shown; [ ] = dose if it differs, or a comment. Only some compounds are listed: those with a hit (about 6.6% of all), similar ones and a draw of the others. Calls follow the shape of the dose curve; as a rule, active = well fitted curve in the direction sought with a large enough effect; inconclusive = small, poorly fitted or top-dose-only effect, or another doubt; inactive = no such curve, though single readings can be large; an effect the other way counts as inactive or inconclusive. Potency is read from the fitted curve at half-maximal effect.

SMILES	HepG2 tox	KB-3-1 tox	HT1080NT lethal	TGFb SMAD3 inh	KB-V1 MDR tox	HT1080 IDH1KD tx
COc1ccc(CN2C(=O)c3cccnc3C2=O)cc1S(=O)(=O)N(C)c1ccc(C)cc1	-1%	i	20%	-3%	i	3%
Cn1c(-c2ccc3ccccc3n2)nc2cnccc21	3%	i	-4%	?	10µM*	-2%
CN(CC(=O)Nc1cccc(F)c1)CC(=O)Nc1cccc(S(=O)(=O)N2CCCCCC2)c1	-40%	?	-12%	?	18µM*	-12%
O=C(Cc1cccc2ccccc12)NCC(=O)N1CCN(CC(=O)Nc2ccc(F)cc2)CC1	-20%	i	-15%	-11%	i	-8%
C=CC[n+]1c(-c2ccc(C)cc2)csc1Nc1ccc(NC(C)=O)cc1	-9%	?	-17%	-23%	?	?
CC(NC(=O)c1cc(COc2ccc(-n3cncn3)cc2)on1)c1ccc(F)cc1 (centres undefined)	6%	i	-3%	-16%	i	-15%
CCOc1ccc(C(=O)Nc2cc(-c3nc4ccccc4s3)ccc2OC)cc1	-9%	?	/	-2%	7.3µM*	/
COc1cc(-c2ccc3ncnc(NCC4CCCO4)c3c2)cc(OC)c1OC (centres undefined)	/	i	/	/	i	/
O=Cc1ccc(-c2cccs2)s1	-10%	i	-5%	5.6µM*	i	-8%
CC(C)CCOP(=O)(c1ccc(N(C)C)cc1)C(O)c1ccccc1F (centres undefined)	-8%	i	-6%	-2%	15µM*	-22%
Cc1cc([N+](C)(C)C)cc(C)c1/C=C/c1ccnc2ccccc12	-15%	i	/	-12%	i	/
N#Cc1ccccc1Cn1c(=O)n(CCCC(=O)NCc2ccccc2Cl)c(=O)c2ccccc21	-16%	/	/	0%	/	/
O=C(CSc1ccc(S(=O)(=O)N2CCCC2)cn1)Nc1ccc([N+](=O)[O-])cc1C(F)(F)F	-23%	?	0%	?	5.2µM*	-14%
O=C(Nc1ccc(N2CCN(C(=O)c3ccccc3)CC2)cc1)c1ccc(Br)o1	6%	i	2%	?	?	6%
COc1ccc(CNC(=O)COc2ccc(F)cc2)cc1	7%	i	11%	15%	?	6%
COC(=O)C1=CN(c2ccc(C(C)(C)C)cc2)C(N)=C(C#N)C1c1ccc(OC)cc1 (centres undefined)	/	i	-5%	/	?	-2%
CCN(CC(=O)Nc1c(F)cccc1F)C(=O)CN(C)S(=O)(=O)c1ccc(F)cc1	7%	i	4%	5%	21µM*	14%
O=C(NCc1cccnc1)C(=O)NCC(c1ccco1)N1CCN(c2ccc(F)cc2)CC1 (centres undefined)	-60%	?	0%	-18%	2.6µM*	-4%
COc1cc2c(cc1OC)C(CC(=O)O)N(C(=O)Nc1cc(OC)c(OC)c(OC)c1)CC2 (centres undefined)	-2%	/	/	3%	/	/
Cc1ccc(C2CC(=O)N(Cc3ccccc3)c3c2c(C)nn3-c2nc(C)cc(C)n2)cc1 (centres undefined)	-13%	i	/	-31%	i	/
Cc1ccc(-c2nc3ccccc3s2)cc1NC(=S)NC(=O)/C=C/c1ccco1	-10%	?	?	-27%	?	?
Cc1ccc2nc(SCC(=O)NC3CCCc4ccccc43)[nH]c2c1 (centres undefined)	-9%	?	?	0%	15µM*	?
COc1cccc(CC(=O)Nc2c(C(=O)N3CCN(c4ccccc4F)CC3)oc3ccccc23)c1	1%	16µM*	/	9%	?	/
NC(=O)C1CCN(c2ncnc(-c3ccc4c(c3)OCCCO4)n2)CC1	/	i	/	/	i	/
Cc1ccc(C)c(NC(=O)Cn2c(=O)ccc3cc(S(=O)(=O)N4CCCC4)ccc32)c1	-20%	i	/	-11%	?	/
SMILES	HepG2 tox	KB-3-1 tox	HT1080NT lethal	TGFb SMAD3 inh	KB-V1 MDR tox	HT1080 IDH1KD tx
COC(=O)c1ccc(NC(=O)CC2C(=O)N(c3ccc(F)cc3)C(=O)N2Cc2ccc(OC)cc2)cc1 (centres undefined)	-24%	/	/	?	/	/
Cc1cc(C(=O)CSc2nnc(-c3ccccc3F)o2)c(C)n1Cc1cccs1	-44%	i	7%	0%	?	-6%
O=C(Nc1ccc(OC(F)(F)F)cc1)c1cc2ccccn2n1	-13%	10µM*	/	-10%	?	/
O=C(C1CCC(C(=O)N2CCc3ccccc32)CC1)N1CCc2ccccc21 (centres undefined)	0%	i	19%	5%	i	0%[9.24 µM]
COc1cc2c(C(=O)N(C)c3cccc(C(F)(F)F)c3)cn(CC(C)C)c(=O)c2cc1OC	-18%	i	/	-11%	i	/
COc1ccc(O)c(/C=N/NC(=S)NCCc2ccccc2)c1	-166%	?	15µM*	?	?	?
COc1ccc(OC)c2c(/C=C/c3c(C)[nH]c4ccccc34)ccnc12	-96%	?	/	?	21µM*	/
c1ccc(CN2CCN(c3nc(NCc4ccco4)c4ccccc4n3)CC2)cc1	-38%	?	-24%	?	3.7µM*	?
CC(=O)Nc1cc(-c2ccc(N3CCN(C)CC3)cc2)cn2c(-c3ccc(F)c(Cl)c3)cnc12	-99%	?	21µM*	?	?	16µM*
Cc1cc(C)cc(N(CCC(=O)Nc2nnc(C)s2)S(=O)(=O)c2ccc(Cl)cc2)c1	7%	?	-18%	0%	23µM*	-22%
Cc1cc(Nc2ccc(C(C)C)cc2)n2ncnc2n1	18%	15µM*	2%	39%	7.3µM*	-2%
CCc1cccc(CC)c1NC(=O)C(Cc1ccccc1)NS(=O)(=O)c1cccc2nsnc12 (centres undefined)	-1%	i	/	-9%	?	/
Cc1cccc(C)c1OCCCn1c(CCNC(=O)C2CCCCC2)nc2ccccc21	-94%	?	/	11µM*	?	/
CCOc1ccccc1CN1CCN(CC2CC2)CC1CCO (centres undefined)	0%	i	0%	3%	i	0%
O=S(=O)(NCc1ccccc1)c1ccc(NC(=S)NCc2ccco2)cc1	11µM*	i	-7%	?	?	-10%
CCOc1ccc(NC(=O)CC2C(=O)N(c3ccccc3)C(=O)N2Cc2ccc3c(c2)OCO3)cc1 (centres undefined)	-25%	i	/	-28%	i	/
COc1ccc(S(=O)(=O)N2CC(C(=O)O)Oc3ccccc32)cc1 (centres undefined)	-4%	i	9%	1%	i	0%

Compound activity as filed in PubChem BioAssay.
